Source: PubChem (National Center for Advancing Translational Sciences (NCATS))
Only a selection was taken, and hits are over-represented in it overall.
DT40 TDP1 no CPT = qHTS for Inhibitors of human tyrosyl-DNA phosphodiesterase 1 (TDP1): qHTS in cells in absence of CPT. DT40 Tdp1-/- hTDP1 cells, no CPT, ATP luminescence, 48 h. Potency, µM (series often up to 46.2 µM), hits mostly inhibitors. actives 15% (n = 420,000). AID 686978, 2013; further: nearly all actives have a fitted effect of over 55% in size
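Seeded 400 DT40-hTDP1 cells/well (vehicle DMSO, no 20 nM CPT); pinned compounds; ≥48 hr at 37 °C; CellTiter-Glo luminescence as viability measure.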
HT1080NT lethal = kills 2HG-producing HT-1080-NT fibrosarcoma cells | actives 1.6% (n = 360,000) | AID 686970 | HT-1080-NT fibrosarcoma viability, CellTiter-Glo ATP luminescence, 48 h | Potency, µM (doses to about 46.1 µM), hits mostly cytotoxic;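 further: NT is the 2HG producing partner of a matched IDH1 knockdown line; nearly all actives have a fitted effect of over 55% in size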
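A 48-hour cytotoxicity screen used HT-1080-NT cells plated 2 hours before compound delivery. ATP-based CellTiter-Glo luminescence measured viability, normalized to DMSO and no-cell controls.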
TDP1 cell CPT = DT40-hTDP1 cell growth loss with CPT. Potency, µM (top dose mostly 46.2 µM), hits mostly inhibitors. chicken DT40 Tdp1-/-;hTDP1 cells + 20 nM CPT, ATP luminescence, 48 h. actives 12% (n = 420,000); further: nearly all actives have a fitted effect of over 55% in size
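Cell growth measured by CellTiter-Glo luminescence after a minimum 48 h, 37 C compound exposure with 20 nM CPT in Tdp1-knockout DT40 cells stably expressing hTDP1, seeded 400/well; qHTS titration format.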
ALOX12 inh = ALOX12 (human) lipoxygenase inhibition. P18054. purified 12hLO, xylenol orange hydroperoxide absorbance. actives 1.1% (n = 580,000). AID 1671190. Potency, µM (top dose mostly 108 µM), actives largely listed as inhibitors
Target sequence (P18054 whole entry, looked up): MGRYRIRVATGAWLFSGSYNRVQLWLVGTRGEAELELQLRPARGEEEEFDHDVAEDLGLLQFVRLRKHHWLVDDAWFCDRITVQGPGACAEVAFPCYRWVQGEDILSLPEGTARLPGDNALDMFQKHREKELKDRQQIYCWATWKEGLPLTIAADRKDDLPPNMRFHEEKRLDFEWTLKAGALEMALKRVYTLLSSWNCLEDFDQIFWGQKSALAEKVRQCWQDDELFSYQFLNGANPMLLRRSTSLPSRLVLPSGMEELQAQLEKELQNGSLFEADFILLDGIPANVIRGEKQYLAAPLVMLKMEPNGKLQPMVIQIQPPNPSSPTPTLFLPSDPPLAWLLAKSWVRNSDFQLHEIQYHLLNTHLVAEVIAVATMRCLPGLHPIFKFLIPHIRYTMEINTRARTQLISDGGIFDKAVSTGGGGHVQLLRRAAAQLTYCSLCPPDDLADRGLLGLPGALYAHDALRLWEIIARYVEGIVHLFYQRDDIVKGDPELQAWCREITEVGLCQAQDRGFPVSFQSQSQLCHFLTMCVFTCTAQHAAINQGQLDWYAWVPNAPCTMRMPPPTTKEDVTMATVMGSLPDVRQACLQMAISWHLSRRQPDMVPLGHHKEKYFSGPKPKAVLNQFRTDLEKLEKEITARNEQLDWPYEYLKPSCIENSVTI
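Purified human 12hLO (150 nM final) in 25 mM Hepes, 0.01% Triton X-100, pH 7.0 was preincubated 15 min at room temperature with compound. Then 40 uM arachidonic acid was added, 30 min. Hydroperoxide was read by Fe-XO absorbance ratio 573/405 nm.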
IL1B secr inh = inflammasome signaling inhibition, IL-1 beta readout; THP-1 LPS/ATP IL-1B secretion, AlphaLISA, 16 h; hits give low values; activity change, % at 57.5 µM; actives 4.7% (n = 360,000); in the data active means activity change below about -50%; inconclusive means mostly about -30% to -49%
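Secreted IL-1B measured by AlphaLISA bead assay after 16 h compound exposure of THP-1 cells; compounds (final up to 57.5 uM) added 1 h before LPS (250 ng/mL) and ATP (1.25 mM) stimulation; lower signal means less secretion.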
HT1080 IDH1KD tx = HT-1080 IDH1 knockdown cell toxicity (counter line); HT-1080 IDH1 knockdown viability, ATP luminescence, 48 h; Potency, µM (titrated, usually from 46.1 µM), usual class: cytotoxic; actives 2% (n = 360,000)
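In this qHTS, HT-1080 cells depleted of IDH1 are exposed for 48 h at 37 °C to compound titrations. Toxicity is scored from CellTiter-Glo luminescence, with DMSO as full viability and medium alone as none.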
Large screens that a line does not name were inactive. Unless noted, the call rests on the fitted dose curve; in most records, active means well fitted curve in the direction sought with a large enough effect; inconclusive means small, poorly fitted or top-dose-only effect, or another doubt; inactive means no such curve, though single readings can be large; an effect the other way counts as inactive or inconclusive.

COc1ccc2c(c1)[nH]c1c(Cl)ncnc12	DT40 TDP1 no CPT inconclusive, TDP1 cell CPT inconclusive, IL1B secr inh -95
COc1cccc(-c2nc(NC3CC3)c3ccccc3n2)c1	DT40 TDP1 no CPT 21µM, TDP1 cell CPT 16µM, ALOX12 inh inconclusive (no result: HT1080NT lethal, IL1B secr inh, HT1080 IDH1KD tx)
CCONC(=O)c1cccc(NC(=O)c2cccs2)c1	none (no result: DT40 TDP1 no CPT, HT1080NT lethal, TDP1 cell CPT, IL1B secr inh, HT1080 IDH1KD tx)
COc1ccccc1N1C(N)=NC(N)=NC12CCCCC2	DT40 TDP1 no CPT inconclusive
Cc1cc(NC(=O)CS(=O)(=O)c2cn(Cc3cccc(Cl)c3)c3ccccc23)no1	DT40 TDP1 no CPT 20.6µM, HT1080NT lethal inconclusive, TDP1 cell CPT 25.9µM, HT1080 IDH1KD tx inconclusive
Cc1ccc(CNC(=O)c2cc(S(=O)(=O)N3CCCCC3)cn2C)cc1	DT40 TDP1 no CPT 20.6µM, TDP1 cell CPT inconclusive (no result: HT1080NT lethal, IL1B secr inh, HT1080 IDH1KD tx)
Cc1cc(C(=O)CSc2nc3ccccc3o2)c(C)n1CC(F)(F)F	none (no result: DT40 TDP1 no CPT, HT1080NT lethal, TDP1 cell CPT, IL1B secr inh, HT1080 IDH1KD tx)
N#CCOc1nc(N2CCCCC2)nc(N2CCCCC2)n1	TDP1 cell CPT inconclusive
CCOC(=O)c1c(-c2ccc(C)o2)csc1NC(=S)NC(=O)N(C)C	DT40 TDP1 no CPT inconclusive, HT1080NT lethal 10µM, TDP1 cell CPT inconclusive, ALOX12 inh inconclusive, HT1080 IDH1KD tx 12.6µM
CCN1CCN(c2ncc3c(n2)CCN(Cc2ccc(Br)s2)C3)CC1	DT40 TDP1 no CPT 10.3µM, TDP1 cell CPT 13µM, ALOX12 inh inconclusive (no result: HT1080NT lethal, IL1B secr inh, HT1080 IDH1KD tx)
COc1ccc(C2Cn3nnc(-c4noc(CCc5ccccc5)n4)c3CO2)cc1 (stereo not drawn)	none (no result: DT40 TDP1 no CPT, HT1080NT lethal, TDP1 cell CPT, IL1B secr inh, HT1080 IDH1KD tx)
COc1ccc(-c2ccnc3nc(C4CC4)nn23)cc1	none (no result: DT40 TDP1 no CPT, HT1080NT lethal, TDP1 cell CPT, IL1B secr inh, HT1080 IDH1KD tx)
CCN(CC)S(=O)(=O)c1cc(NC(=O)CSc2nc3c(cc2C#N)C(=O)CC(C)(C)C3)ccc1C	DT40 TDP1 no CPT 18.4µM, HT1080NT lethal inconclusive, TDP1 cell CPT inconclusive, IL1B secr inh -57.4, HT1080 IDH1KD tx inconclusive
O=C(O)c1cn(C2CC2)c2cc(N3CCN(S(=O)(=O)c4ccc5c(c4)OCCO5)CC3)c(F)cc2c1=O	DT40 TDP1 no CPT 15µM, HT1080NT lethal inconclusive, TDP1 cell CPT 15µM, HT1080 IDH1KD tx inconclusive
COc1ccc(C2SCCN2C(=S)Nc2ccc(Cl)cc2)cc1 (stereo not drawn)	none
CCCN(C(=O)C1CCCN(c2ncnc3c2nc2n3CCCCC2)C1)c1ccc(F)cc1 (stereo not drawn)	DT40 TDP1 no CPT 21µM, TDP1 cell CPT 18µM
Cc1ccc(-c2[nH]ncc2/C=N/n2c(COc3ccccc3)nc3ccccc3c2=O)cc1	DT40 TDP1 no CPT inconclusive, HT1080NT lethal inconclusive, TDP1 cell CPT inconclusive, IL1B secr inh -92, HT1080 IDH1KD tx inconclusive
CN(C(=O)c1ccc2c(=O)n3c(nc2c1)CCCCC3)c1cccc(Cl)c1	DT40 TDP1 no CPT 23.1µM, TDP1 cell CPT 23.1µM
CC(NCC(=O)Nc1ccccc1C(=O)NC1CC1)c1cccc(Cl)c1 (stereo not drawn)	DT40 TDP1 no CPT inconclusive, TDP1 cell CPT inconclusive
Cc1cccc(C)c1OCc1nc2ccccc2c(=O)n1/N=C/c1ccc(OCC(=O)O)cc1	DT40 TDP1 no CPT inconclusive
O=c1c2ccccc2nc2n1C(CSc1ccc(F)cc1)CS2 (stereo not drawn)	none
CCSc1ccccc1C(=O)n1nnc2ccccc21	DT40 TDP1 no CPT inconclusive, HT1080NT lethal inconclusive, TDP1 cell CPT 12.6µM, HT1080 IDH1KD tx inconclusive
N#Cc1ccccc1OCC(=O)NNC(=O)C1COc2ccccc2O1 (stereo not drawn)	none (no result: DT40 TDP1 no CPT, HT1080NT lethal, TDP1 cell CPT, IL1B secr inh, HT1080 IDH1KD tx)
CCOC(=O)c1c(C)[nH]c(CCC(=O)Nc2ccc(C)c(F)c2)c1C	DT40 TDP1 no CPT 14.6µM, TDP1 cell CPT 20.6µM, ALOX12 inh inconclusive (no result: HT1080NT lethal, IL1B secr inh, HT1080 IDH1KD tx)
CC(NC(=O)CCc1c[nH]c2ccccc12)c1cccc2ccccc12 (stereo not drawn)	none (no result: DT40 TDP1 no CPT, HT1080NT lethal, TDP1 cell CPT, IL1B secr inh, HT1080 IDH1KD tx)
Cc1nn2c(=O)cc(COC(=O)c3ccc(NC(=O)c4ccc(C(C)(C)C)cc4)cc3)nc2s1	DT40 TDP1 no CPT 16µM, TDP1 cell CPT inconclusive (no result: HT1080NT lethal, IL1B secr inh, HT1080 IDH1KD tx)
O=C(C1=C(O)C(=O)N(CC2CCCO2)C1c1ccccc1F)c1ccco1 (stereo not drawn)	ALOX12 inh inconclusive, IL1B secr inh -94
O=S(=O)(c1ccc(F)cc1)N1CCC(Oc2ccc(-c3noc(C4CC4)n3)cc2)C1 (stereo not drawn)	none (no result: DT40 TDP1 no CPT, HT1080NT lethal, TDP1 cell CPT, IL1B secr inh, HT1080 IDH1KD tx)
CCOc1ccccc1C(=O)Nc1nonc1-c1ccc(OC(C)C)cc1	none (no result: DT40 TDP1 no CPT, HT1080NT lethal, TDP1 cell CPT, IL1B secr inh, HT1080 IDH1KD tx)
